From PubChem
RmlCD inh mix: mixture blocks RmlC and RmlD coupled enzyme activity. hit rate 0.39% among 110,000. inhibition, % at 5.5 µM. RmlC/RmlD coupled enzyme inhibition, 384-well mixture HTS; in the data active means inhibition above about 30%, passing the limit was not always enough; inconclusive means no clear call, values can overlap the other calls
RT RNaseH block: blocks HIV-1 RNase H cleavage of RNA/DNA duplex. P04585. RT-RNase H RNA/DNA duplex cleavage, fluorescence. inhibition, % at 10 µM. hit rate 1.9% among 65,000; in the data active means inhibition above about 50%
RmlCD fluor art: shows fluorescent artifact in RmlC/RmlD assay, dose-response counter-screen | shares compounds with RmlCD inh mix | RmlC/RmlD assay fluorescence artifact counter-screen | calls only | hit rate 96% among 360; call rule not given here;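 further: compound alone with no enzyme and no substrates present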
A number is an active result; i = inactive; ? = inconclusive; nt = no result given; + = active, no number. The sample as a whole holds a higher share of hits than the screen did.

SMILES | RmlCD inh mix | RT RNaseH block | RmlCD fluor art
COc1ccc(OCCCC(=O)Nc2cc([N+](=O)[O-])ccc2C)cc1 | i | nt | nt
COc1cc(-c2nnc(SCc3cc(=O)oc4cc(O)c(O)cc34)o2)cc(OC)c1OC | i | nt | nt
COc1ccc(OC)c(NC(=O)c2cc(-c3cc(Cl)ccc3O)n[nH]2)c1 | i | i | nt
COC(=O)C(C)Sc1nc2c(c(=O)n(C)c(=O)n2C)n1CCC(C)C (configuration not stated) | nt | i | nt
Cc1ccc2nc(-c3ccc(NC(=S)NCCC(C)C)cc3)sc2c1 | 130 | nt | +
CC(=O)Nc1c(OC(C)=O)ccc2c(C)cc(=O)oc12 | + | i | +
Cc1c(Cc2ccccc2)c(=O)oc2c(CN(C)C)c(O)c(Cl)cc12 | 145 | i | +
O=C1CC(N2CCOCC2)C(=O)N1c1cccc(Cl)c1 (configuration not stated) | i | i | nt
COC(=O)c1ccc(Oc2c(C)oc3c(CN4CCN(C)CC4)c(O)ccc3c2=O)cc1 | 40 | i | +
C=CCN(C(=O)COc1ccccc1)c1nnc(-c2ccncc2)s1 | 154 | nt | +
COC(=O)CC(=O)CSc1nc(C)cc(C)c1C#N | 121 | i | +
c1ccc2cc(-c3cc4ccccn4c3)ccc2c1 | 91 | nt | +
COc1ccccc1N=c1oc2cc(O)ccc2cc1C(=O)NCC1CCCO1 (configuration not stated) | i | i | nt
CC1(C(=O)NCCN2CCOCC2)C=CC2(CCCCC2)N1C(=O)c1ccccc1 (configuration not stated) | i | nt | nt
CC1CC(C)CN(C(=O)CSc2nnc(-c3ccc(Cl)s3)o2)C1 (configuration not stated) | i | i | nt
COC(=O)c1cc(=O)nc2sc(-c3cccs3)nn12 | 39 | i | +
COC(=O)c1ccccc1S(=O)(=O)Nc1ccc(OC)nc1 | nt | i | nt
CCC(=O)Nc1nc(=S)ss1 | i | nt | nt
O=C(O)C[C@H]1c2cc(C(F)(F)F)ccc2S(=O)(=O)N1C1CCCCC1 | i | nt | nt
COCCn1c(N)c(C#N)c2nc3ccccc3nc21 | 55 | nt | +
CCCCn1c(-c2cccs2)nc2nc3ccccc3nc21 | i | nt | nt
COC(=O)C(NC(=O)c1ccccc1)(Nc1cc(C)cc(C)n1)C(F)(F)F (configuration not stated) | i | nt | nt
COC(=O)c1ccc(N2C(=O)CC(NCc3ccccc3)C2=O)cc1 (configuration not stated) | i | i | nt
CS(=O)(=O)N1c2ccccc2[C@]2(Br)C[C@H]3C(=O)N[C@@H](Cc4ccccc4)C(=O)N3[C@H]12 | i | nt | nt
O=C(Oc1ccc(N(Cc2cccs2)C2=NS(=O)(=O)c3ccccc32)cc1)c1ccccc1F | i | nt | nt
SMILES | RmlCD inh mix | RT RNaseH block | RmlCD fluor art
CC(=O)Oc1cc2oc(=O)cc(C)c2cc1OC(C)=O | i | i | nt
O=C(NCc1ccccn1)C1Nc2ccc(C(F)(F)F)cc2C2C=CCC12 (configuration not stated) | i | nt | nt
O=C(O)C1=C[C@H](c2ccc(F)cc2)C[C@H](OCCCCO)O1 | i | nt | nt
CCOC(=O)CC(=O)CSc1nc(-c2cccnc2)ccc1C#N | nt | i | +
CC(C)C(=O)Nc1ccc(C(=O)NNC(=O)CCCOc2ccc(Cl)cc2Cl)cc1 | i | nt | nt
O=C(Nc1cccnc1)c1ccccc1O | i | nt | nt
COc1ccc(C2CC(c3cccs3)=NN2c2nc(-c3ccccc3)cs2)cc1OC (configuration not stated) | i | nt | nt
COc1cccc(-n2nnnc2SCC(=O)c2cc(OC)ccc2OC)c1 | 38 | i | +
Cn1c(C(=O)NCC2CCCO2)cc2c(=O)n(C)c3ccccc3c21 (configuration not stated) | i | i | nt
CCCCn1c(SCC(=O)Nc2cc(C)on2)nc2ccccc2c1=O | i | i | nt
Cc1ccc(-c2nc3ccccc3n2C)o1 | i | nt | nt
O=C(NCCCCc1ccccc1)C1CC(c2ccccc2C(F)(F)F)=NO1 (configuration not stated) | i | nt | nt
CC(C)CC(C(=O)Oc1ccc2c3c(c(=O)oc2c1)CCC3)N1C(=O)c2ccccc2C1=O (configuration not stated) | nt | nt | +
CCOC(=O)c1cncc(C(=O)O)c1 | i | nt | nt
CSc1nc2c(c(=O)[nH]1)C(c1cccs1)C1=C(CCCC1=O)N2 (configuration not stated) | i | i | nt
O=C(c1ccco1)N1CCN(C(=O)c2cc3c(s2)-c2ccccc2OC3)CC1 | 46 | i | +
Cc1nc2c(c(=O)n1CCC1=CCCCC1)c1nc3ccccc3nc1n2/N=C/c1ccccc1 | i | nt | +
Cc1ccc(C)c(Cn2c(C(=O)OC(C)C)cc3c2ccn3C)c1 | i | nt | nt
C=CCOC(=O)C1=C[C@H](c2csc3ccccc23)C[C@H](OCc2ccc(CO)cc2)O1 | i | nt | nt
Cc1ccc2nsnc2c1S(=O)(=O)NCCc1c(C)[nH]c2ccc(F)cc12 | i | nt | nt
Cc1ccc(S(=O)(=O)N(CC(=O)N2CCC(C)CC2)Cc2ccccc2F)cc1 | i | nt | nt
CCCCN(CCCC)S(=O)(=O)c1ccc(C(=O)Nc2nnc(COC)o2)cc1 | i | i | nt
Cc1cc([N+](=O)[O-])c(NCCCCCCO)c([N+](=O)[O-])c1 | i | nt | nt
CC(=O)c1c(C(C)=O)c(C)n(-c2ccc(N)c(C)c2)c1C | i | nt | nt
O=C1OCC2OC(O)C(O)C(O)C2OC(=O)c2cc(O)c(O)c(O)c2-c2c(O)c(O)c3oc(=O)c4c(c(O)c(O)c5oc(=O)c2c3c54)-c2c1cc(O)c(O)c2O (configuration not stated) | 35 | nt | +
CC(=O)c1ccc(-c2nc3ccccc3n2C)o1 | 151 | i | +
COc1cccc(-c2cc(C(F)(F)F)n3nc(N)nc3n2)c1 | i | i | nt
O=C(NCc1ccccn1)C1CCC(=O)N1C1CCCCC1 (configuration not stated) | i | nt | nt
